# CHO-K1 Ca PAM: M1 PAM counterscreen hit in parental CHO-K1 cells. ATP EC20, Fluo-8 calcium fluorescence; 0% at ATP EC20, 100% at ATP max. activation, % at 3 µM. 360,000 compounds, 0.02% hits. AID 602247;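 active = activation above the run cutoff, the mean activation of all test compounds plus 3 SD, cut at about 40% in these data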;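 note: peak over basal fluorescence ratio in a 140 s read after ATP addition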
# CHO-K1 Ca antag: counter-screen for M1 antagonists: effect in parental CHO-K1 cells; ATP-induced calcium, Fluo-8 fluorescence; inhibition, % at 3 µM; 360,000 compounds, 0.6% hits;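 active = inhibition above a per-plate cutoff, the plate's mean sample inhibition plus 3 SD, cut at about 24% in these data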;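 note: 0% = DMSO plus EC80 ATP and 100% = DMSO alone without ATP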
# CHRM1 antagonist: antagonists of human M1 muscarinic receptor; CHO-K1 hM1, Fluo-8 calcium fluorescence, ACh EC80 antagonist; inhibition, % at 3 µM; AID 588852; 360,000 compounds, 1.3% hits;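 active = percent inhibition above its own plate's cutoff, namely the mean of that plate's compound wells plus 3 SD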;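 note: peak over basal fluorescence ratio during 140 s after agonist addition; 0% = ACh EC80 plus DMSO and 100% = DMSO alone without agonist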
# Target sequence (P11229 whole entry, looked up): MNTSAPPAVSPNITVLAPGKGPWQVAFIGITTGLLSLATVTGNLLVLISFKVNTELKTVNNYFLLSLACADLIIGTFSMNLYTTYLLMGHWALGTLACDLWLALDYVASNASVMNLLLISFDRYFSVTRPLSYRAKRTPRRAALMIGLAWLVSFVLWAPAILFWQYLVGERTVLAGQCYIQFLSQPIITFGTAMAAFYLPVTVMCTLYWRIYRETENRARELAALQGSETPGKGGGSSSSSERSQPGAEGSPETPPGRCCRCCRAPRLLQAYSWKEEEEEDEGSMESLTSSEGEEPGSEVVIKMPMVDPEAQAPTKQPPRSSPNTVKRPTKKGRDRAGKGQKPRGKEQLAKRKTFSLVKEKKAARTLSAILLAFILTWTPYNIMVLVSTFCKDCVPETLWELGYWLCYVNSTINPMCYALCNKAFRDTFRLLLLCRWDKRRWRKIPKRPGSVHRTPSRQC
# CHO-K1 Ca ag: counter-screen for M1 agonists: effect in parental CHO-K1 cells | activation, % at 3 µM | AID 602248 | 360,000 compounds, 0.48% hits | Fluo-8 calcium fluorescence; scaled to maximal ATP response, vehicle zero; in the data active = activation above about 15%;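 note: untransfected CHO-K1 host cells lacking M1 receptor as counterscreen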
# CHRM1 PAM: human CHRM1 positive allosteric modulation | P11229 | CHO-K1 hM1, Fluo-8 calcium fluorescence, ACh EC20; 0% = ACh EC20, 100% = maximal ACh | activation, % at 3 µM | 360,000 compounds, 0.088% hits; in the data active = activation above about 19%, passing the limit was not always enough
# M1 ag: agonists of human M1 muscarinic receptor; CHO-K1 hM1, Fluo-8 calcium fluorescence, agonist mode; 0% DMSO, 100% acetylcholine EC100; activation, % at 3 µM; 360,000 compounds, 0.33% hits; AID 588814;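 active = activation above the run's mean compound activation plus 3 SD, cut at about 16% in these data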;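 note: peak over basal fluorescence ratio within a 140 s kinetic read after compound addition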
# Starred values were filed as active, the others as inactive; . = not tested or not shown; + = active, no number. A selection: hits, their analogues and other compounds. The true share with any hit is near 2.4%.
SMILES,CHO-K1 Ca PAM,CHO-K1 Ca antag,CHRM1 antagonist,CHO-K1 Ca ag,CHRM1 PAM,M1 ag
COc1ccc(OC)c(NC(=O)c2cc(OC(C)=O)cc(C(=O)Nc3cc(OC)ccc3OC)c2)c1,-11,30*,-4,2,10,2
O=C(c1[nH]c(C(F)(F)F)nc1-c1ccccc1)N1CCN(c2c(Cl)cncc2Cl)CC1,4,-2,-2,9,-8,17*
N#CNC(=Nc1ccccc1)SCc1ccc(C(=O)O)cc1,-10,13,0,0,7,-1
CCC(C)NC(=O)c1ccc(N2CC3CC(C2)c2cccc(=O)n2C3)c(NC(=O)c2c(F)cccc2F)c1 (stereo not given),-2,3,-4,0,-4,22*
Cc1ccccc1-c1nc(CN(C)C(C)c2ccon2)c(C)o1 (stereo not given),-6,-1,-4,0,-1,-8
O=C(CCc1c[nH]c2ccccc12)OCC(=O)N1CCN(S(=O)(=O)c2ccccc2)CC1,-19,11,-3,2,2,0
CC(C)(C)CC(=O)NCCCCCCNC(=O)CC(C)(C)C,17,-15,-7,2,7,-5
Cc1ccc(C(=O)NCC(=O)N2CCCN(C)CC2)cc1C,16,-10,-2,0,3,-7
O=C(Nc1ccn(CCCNCc2ccccn2)c(=O)n1)OCc1ccccc1,20,-11,-9,0,1,-10
O=C1c2ccccc2C(=O)N1c1ccc(S(=O)(=O)N2CCCCC2)cc1,14,-15,-13,3,11,-3
Cc1cccc(C(=O)NC(=S)NNC(=O)Cc2ccccc2)c1,-14,16,2,1,-6,15
COCCNC(=O)CN1C(=O)NC2(CCCc3ccccc32)C1=O (stereo not given),13,2,67*,0,4,0
CCOC(=O)C1=c2/c(=C/c3ccncc3)c(N)c(C(=O)OC)n2C(=O)C(c2ccncc2)S1 (stereo not given),-1,-4,-9,1,5,-4
CN(C)CCOc1ccccc1-c1ccccc1,4,2,45*,0,-21,-6
COc1cccc(NC(=O)C(c2ccccc2)N2CCCCC2)c1 (stereo not given),4,-11,50*,0,-23,-6
CCCCCCCN1CCN=C1N(C)C,18,-7,0,0,-1,-12
Cc1sc2ncnc(NCC(c3ccco3)N(C)C)c2c1C (stereo not given),-7,14,38*,0,-18,-4
CS(=O)(=O)Nc1cccc(-c2cn3c(n2)SCC3)c1,-8,2,5,0,12,-1
CCN=C1SC(CC(=O)Nc2ccc3c(c2)OCO3)C(=O)N1CC (stereo not given),-3,23,28*,6,-19,1
CC(C)NC(=S)N/N=C/c1ccc2c(c1)OCCO2,-6,-2,13,0,-3,-2
CCn1ccnc1CNC(=O)c1ccc2oc(C(C)C)nc2c1,10,-9,57*,1,-17,-6
Cc1ccc(C(=O)CN2C(=O)NC3(CCCCCC3)C2=O)c(C)c1,10,-12,-8,0,0,-7
CCN(CC)CCCOC(=O)C(c1ccccc1)c1ccccc1,-1,5,101*,1,-34,-14
O=C(Nc1ccc2c(c1)OCO2)C1Cc2c(-c3ccccc3Oc3ccccc3)ccnc2O1 (stereo not given),8,-6,10,0,-5,-2
CC1(c2ccc(OC(F)F)cc2)NC(=O)N(CC(=O)Nc2ccc3c(c2)OCO3)C1=O (stereo not given),20,-14,17,29*,-5,39*
SMILES,CHO-K1 Ca PAM,CHO-K1 Ca antag,CHRM1 antagonist,CHO-K1 Ca ag,CHRM1 PAM,M1 ag
COc1ccc(C2NC(=O)NC(C)=C2C(=O)OC2CCCCC2)cc1OC (stereo not given),8,9,-10,0,4,1
COCCN(C(=O)Cc1cccs1)C(C(=O)NCc1ccc(OC)cc1)c1ccc(C)cc1 (stereo not given),6,-14,-20,8,0,-1
CCOC(=O)c1c(NC(=O)CSc2n[nH]c(-c3ccco3)n2)sc(C)c1C,-7,24*,4,0,2,-3
CCc1nc2ccc(C(=O)N(C)CCCN(C)C)cn2c1N(C)Cc1cc2ccccc2s1,2,0,38*,1,-26,-8
COc1cc(-c2nc3ccccn3c2NCC2CCCO2)ccc1O (stereo not given),14,-2,24*,5,-13,2
Fc1ccc(-n2nnnc2-c2cnc(-c3cccs3)nc2C(F)(F)F)cc1,15,13,57*,5,-16,2
CCN(CC)c1ccc2c(-c3ccc(S(=O)(=O)O)cc3S(=O)(=O)[O-])c3ccc(=[N+](CC)CC)cc-3oc2c1,-3,8,29,41*,-18,86*
COc1ccccc1CCCNC(=O)C1CCC(=O)N(CCc2cccc(F)c2)C1 (stereo not given),-6,-17,-8,1,4,-2
CCOC(=O)C1CCCN(C(=O)c2ccc(-c3ccc([N+](=O)[O-])cc3)o2)C1 (stereo not given),-22,17,19,1,-12,39*
CCn1c(N2CCN(C(=S)NC)CC2)nc2ccccc21,11,-18,-25,2,0,-3
Cc1ccc2oc(=O)c3cc(C(=O)NCCCN4CCc5ccccc5C4)sc3c2c1,18,-15,25*,0,-21,-14
O=C1NC[C@@H](CCCCN2C[C@H](Cc3ccc(O)cc3)N(Cc3ccccc3)C(=O)C2=O)N(Cc2ccccc2)C1=O,-1,3,.,1,.,.
Cc1c(N=C/C=C/c2ccccc2)c(=O)n(-c2ccccc2)n1C,18,-26,100*,1,-31,-14
COc1ccc(N=C(NN)c2ccc3ccccc3n2)cc1,28,-7,-4,1,6,-7
CCCc1cc(NC(=O)CCl)n(-c2ccccc2)n1,9,-13,-7,0,0,-7
CC(=O)Nc1c(I)c(C(=O)N[C@H]2C(O)O[C@H](CO)[C@@H](O)[C@@H]2O)c(I)c(N(C)C(C)=O)c1I (stereo not given in full),1,5,-23,0,2,0
CC1(Cc2ccc(C(F)(F)F)o2)C(=O)Nc2cc(-c3ccc(F)cc3F)ccc21 (stereo not given),-7,-1,13,0,-8,-1
Cc1ccc(-c2nc(SCC(N)=O)c(C#N)c3c2CCCC3)cc1,-3,30*,-4,0,4,-4
COc1ccccc1C1=NOC(Cn2c(NCCCO)nc3c2c(=O)n(C)c(=O)n3C)C1 (stereo not given),21,-11,-5,2,2,-4
CC(C)c1cc(-c2cc(C(=O)NCc3ccccc3)on2)nc(NCC2CC2)n1,-13,14,34*,9,6,29*
N#CC1=C(N)Oc2n[nH]c(-c3ccccc3)c2C1c1cccnc1 (stereo not given),7,1,-8,0,5,-3
CCOc1cc(CNn2nnnc2N)cc(Cl)c1OCC(=O)NC(C)(C)C,-2,4,7,0,-1,-2
O=C(CN(c1ccccc1)S(=O)(=O)c1ccccc1[N+](=O)[O-])Nc1cccnc1,20,-10,-11,2,16,-3
CC(CCN1C(N(C)C)=NC[C@@H]1C)c1ccccc1 (stereo not given in full),-14,10,31*,0,-23,-14
